# Data as given in ChEMBL document CHEMBL3988442, “University of Dundee, Small-Polar-MMV Screening Library” (2021).
# Among all 48,000 compounds or so, about 13,000 (27%) showed an effect of 50% or more. Some of the results follow.
# Tested on: Wolbachia pipientis
# Test: Anti-Wolbachia Cell-Based Screen
# Assay type: functional
# Set-up: scale not given: in the data most compounds retested in dose-response had high values
# Settings: 5 µM
row,Compound,Percent Effect
1,O=C(NC1(C(=O)NC2CCCC2)CCCC1)c1ccc2[nH]ncc2c1,2.222%
2,Cc1ccc2c(c1)C(NCc1nnc3n1CCCCC3)CCCO2 (stereo not given),-29.11%
3,COc1ccc(CNC(=O)Cc2csc(C(C)=O)c2)cc1,2.837%
4,CCc1ncc(C(=O)NCCn2c(C)cc(C)nc2=O)cn1,5.273%
5,CC(C)OCCCNC(=O)C1CCC(=O)N(C2CCCC2)C1 (stereo not given),25.57%
6,O=S1(=O)COCCN1Cc1ccc(Cl)c(Cl)c1,174.3%
7,O=S(=O)(Cc1ccccc1Cl)NC(CO)c1ccco1 (stereo not given),-8.194%
8,Nc1c(N2CCOCC2)ncnc1N1CCOCC1,121.8%
9,CNc1cc(CCNC(=O)c2cccnc2)nc(-c2ccncc2)n1,-9.73%
10,O=c1[nH]c2cc(S(=O)(=O)N3CCC(c4ccsc4)CC3)ccc2o1,12.73%
11,C=C(C)COc1ccccc1NC(=O)NC1CCOCC1,-8.907%
12,Cc1ncnc2c1CCN(C(=O)c1cccn1C)CC2,-19.88%
13,CC(C)(C)CC1CCCN1Cc1nc(-c2ccco2)no1 (stereo not given),1.615%
14,Cn1ccnc1C(=O)N[C@@H]1CN(Cc2ccoc2)[C@@H]2CCCO[C@@H]21.O=C(O)C(F)(F)F,105.8%
15,O=S(=O)(NCc1ccccc1)NCc1nc(-c2ccncc2)n[nH]1,-34.55%
16,COc1ccc(CN2C[C@@H](OCc3csc(C)n3)[C@H]3COC[C@H]32)cc1.O=C(O)C(F)(F)F,-4.618%
17,CC(C)(N)C(=O)N1CCC(c2nccnc2Oc2cccc(F)c2)CC1,92.95%
18,O=C(Nc1ccc(F)cc1F)NC1(CO)CCOCC1,-12.95%
19,O=C(c1ccc2sccc2c1)N1CCC(C(=O)O)(n2ccnc2)CC1,-1.881%
20,Cc1nc(CN2CCN(C(=O)c3ccn(C)c(=O)c3)CC2)cs1,11.68%
21,Cc1cc(O)cc(=O)n1CCCC(=O)Nc1n[nH]c2ccccc12,106.8%
22,Cc1oc(C)c(C(=O)NCc2cccnc2N(C)C)c1C,-9.408%

row,Compound,Percent Effect
1,COc1cc(N2CC[C@@H]3O[C@H](C(=O)N(C)C)C[C@@H]32)ncn1.O=C(O)C(F)(F)F,99.56%
2,COC[C@@H]1CCCN1C(=O)c1cc(-c2cccc(OC)c2)n[nH]1,-18.68%
3,CC(C)c1nccn1-c1cccc(C2CCCN(S(=O)(=O)N(C)C)C2)n1 (stereo not given),123.6%
4,Cc1ccc(N2CCCC(N3CCC4(CC3)OCCO4)C2=O)cc1 (stereo not given),-7.017%
5,CN1CCN(C[C@@H]2CN(Cc3c(Cl)cncc3Cl)C[C@@H]2CO)CC1,-1.243%
6,CS(=O)(=O)NC1CCCN(C(=O)NCc2cccnc2)C1 (stereo not given),-6.706%
7,Cc1cccc(-c2[nH]ncc2CNCC2CCN(CC(C)O)CC2)c1 (stereo not given),-2.172%
8,CN1CC2(CCN(C(=O)c3ccc4nonc4c3)CC2)CC1=O,-11.27%
9,O=C(NC1CCN(Cc2ccc(F)cc2)CC1)c1ccc2c(c1)CCC2,-15.84%
10,CN1CCN(S(C)(=O)=O)c2cc(F)ccc21,-2.725%
11,O=C1N[C@H]2OCCC[C@H]2[C@H](c2ccc(C(=O)O)cc2)N1,126.1%
12,COc1ccc(-c2cnc(CN3CCn4c(C)nnc4C3)o2)cc1,-11.18%
13,N#CCCN(Cc1ccco1)C(=O)CN1CCCC1c1cccs1 (stereo not given),-7.66%
14,Cc1ccnc(N2CCN(C[C@]3(O)CCCN4CCCC[C@@H]43)CC2)c1,-8.166%
15,COc1ccc(Cl)cc1C(C(=O)O)N(C)Cc1ccon1 (stereo not given),-2.698%
16,COC(=O)c1cccn1C1CCN(C(=O)c2ccc(C)[nH]c2=O)CC1,102.8%
17,O=C(COCc1ccccc1)N1CCCC1c1noc(C2CC2)n1 (stereo not given),106.9%
18,Cc1cn2c(n1)CCC(NC(=O)c1ccc(CS(C)(=O)=O)o1)C2 (stereo not given),-5.623%
19,CC(C)C1CN(C(=O)c2nccnc2N)CCS1 (stereo not given),-3.274%
20,CC(C)NC(=O)c1ccc2nnc(C3CN(C)CCN3C)n2c1.O=C(O)C(F)(F)F.O=C(O)C(F)(F)F (stereo not given),-4.33%
21,Cc1cccc(C)c1OCCNC(=O)CNC(=O)C1CCCC1,-3.994%
22,O=C(CC1CC1)N1CCC2(CCCN(CCOc3ccccc3)C2)C1.O=C(O)C(F)(F)F (stereo not given),117.3%

row,Compound,Percent Effect
1,COc1c(C2CCCN2Cc2nnc(C3CC3)o2)c(C)nn1C (stereo not given),-22.17%
2,CC(NCc1ccncc1)c1cc2c(cc1Br)OCCO2 (stereo not given),-11.71%
3,Cc1cnn(CC2CCCN2C(=O)c2ccccc2-n2cccn2)c1 (stereo not given),86.06%
4,Cc1cc(C)n(C2CCN(C(=O)c3cn4ccsc4n3)C2)n1 (stereo not given),-17.41%
5,Fc1ccc(-c2nnc(CN3CCOC(Cn4cncn4)C3)o2)cc1 (stereo not given),-1.88%
6,Cc1nc(C2CCCN(C(=O)CCCn3cccn3)C2)no1 (stereo not given),10.77%
7,O=C(O)C(F)(F)F.O=C1COC2(COCCN(Cc3ccsc3)C2)CN1c1ccc(F)cc1 (stereo not given),3.467%
8,Cc1c(CN2CCCCC2)c(O)n(CCCO)c(=O)c1C#N,106.4%
9,O=C(c1ccc(C(F)(F)F)cc1)N1C[C@@H](CN2CCCCC2)[C@@H](CO)C1,-17.56%
10,Cc1cnn(CCNCc2nc(Cc3ccccc3)no2)c1,-7.265%
11,N[C@H]1CN(C(=O)CCc2ccccn2)C[C@@H]1c1ccccc1,8.322%
12,COc1ccc(-c2nc3c([nH]2)CCNC3C(=O)O)c2ccc(C)nc12 (stereo not given),11.46%
13,CN(CCCNC(=O)c1cccc(OCC(N)=O)c1)CC(F)(F)F,0.5585%
14,CNC(=O)[C@@H]1C[C@@H](n2cc(-c3ccc(CN4CC=CC4)cc3)nn2)CN1,109.8%
15,O=C(C1CC1)N(CCc1ccccc1)C1CCOC1 (stereo not given),-3.562%
16,CN1[C@H](CN2CCCC2)C[C@@H]2CN(Cc3ccoc3)CC[C@@H]21.O=C(O)C(F)(F)F.O=C(O)C(F)(F)F.O=C(O)C(F)(F)F,3.946%
17,O=C(NC1CC(=O)N(C2Cc3ccccc3C2)C1)c1ccoc1 (stereo not given),-3.995%
18,Cc1ccccc1OCC1CCCN(C(=O)CN(C)C2CCNCC2)C1 (stereo not given),4.855%
19,O=C(c1cnc(NCC2CCCO2)c(Cl)c1)N1CCCCC1 (stereo not given),21.16%
20,Cn1nnnc1SCc1cc2c(cc1Cl)OCO2,119.1%
21,COc1ccc(CC(=O)N2CCN(C)c3ncccc3C2)cc1.O=C(O)C(F)(F)F,1.148%
